# The whole screen tested about 16,000 compounds, of which about 5,100 (32%) were called active. Roughly 25% stayed inconclusive and do not appear here. Calls come from the whole dose curve; as a rule, active = well fitted curve in the direction sought with a large enough effect; inconclusive = small, poorly fitted or top-dose-only effect, or effect the other way; inactive = no such curve, though single readings can be large or run the other way. This is one part of the list.
# Target: Cytochrome P450 3A4 (Homo sapiens) (UniProt P08684)
# Assay: Cytochrome panel assay with activity outcomes
# Settings: recombinant CYP, pro-luciferin dealkylation, luminescence, p450-cyp3a4; series mostly up to 57.1 µM; activity, negative = inhibition: at the top concentration
# % is set by controls: 0 for no effect and ±100 for the full control effect.
# Sequence of Cytochrome P450 3A4 (Homo sapiens) (P08684 whole entry, looked up): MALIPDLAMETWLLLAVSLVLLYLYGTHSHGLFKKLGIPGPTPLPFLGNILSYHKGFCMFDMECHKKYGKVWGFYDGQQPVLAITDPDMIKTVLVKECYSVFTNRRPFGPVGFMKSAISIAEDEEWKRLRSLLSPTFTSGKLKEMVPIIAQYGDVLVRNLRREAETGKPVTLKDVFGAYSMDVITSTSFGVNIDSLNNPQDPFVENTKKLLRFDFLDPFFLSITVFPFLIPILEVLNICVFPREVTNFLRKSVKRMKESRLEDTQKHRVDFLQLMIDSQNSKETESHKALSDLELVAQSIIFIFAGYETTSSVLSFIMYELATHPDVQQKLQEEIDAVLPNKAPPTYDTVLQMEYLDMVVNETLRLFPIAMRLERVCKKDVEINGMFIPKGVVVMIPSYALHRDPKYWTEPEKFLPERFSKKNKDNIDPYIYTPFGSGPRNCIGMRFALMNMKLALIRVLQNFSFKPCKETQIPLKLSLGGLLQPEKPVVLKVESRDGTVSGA
Compound,"activity, negative = inhibition",AC50
Cc1ccc(C(=O)O)cc1N1C(=O)c2cccc3cc(Br)cc(c23)C1=O,19.6% [at 2.29 µM] (inactive),
CC(C)CNC(=O)c1ccc(COc2ccc(Cl)cc2Cl)o1,,20 µM (active)
CC(=O)c1ccc(-n2nnnc2SCC(=O)Nc2cccc(NC(=O)c3ccco3)c2)cc1,,3.98 µM (active)
Cc1cc(C)n(-c2nc(NCC(C)O)c3c4c(sc3n2)COC(C)(C)C4)n1 (centres undefined),-17.9% [at 11.4 µM] (inactive),
O=C(CCCN1C(=O)c2cccc3cccc(c23)C1=O)N1CCc2ccccc2C1,,5.01 µM (active)
O=c1c(-c2ccc(F)cc2)nc2cnc(N3CCOCC3)nc2n1C1CC1,-8.23% (inactive),
Cc1c(NC(=O)Nc2c(Cl)cccc2Cl)c(=O)n(-c2ccccc2)n1C,4.74% [at 11.4 µM] (inactive),
COC(=O)CSc1ccc2nnc(-c3ccc(F)cc3)n2n1,2.79% (inactive),
CCOC(=O)c1c(NC(C)=O)sc2c(OC)cccc12,,2 µM (active)
C1CNCCOCCNCCN1,-2.84% (inactive),
COC(=O)[C@@]1(Cc2ccc(OC)cc2)[C@H]2c3cc(C(=O)N4CCCC4)n(CCc4c[nH]c5cc(F)ccc45)c3C[C@H]2CN1C(=O)c1ccccc1,,1.26 µM (active)
Cc1cccc(NC(=O)c2cc(N3C(=O)CCC3=O)ccc2Cl)n1,-1.39% (inactive),
COc1ccc(C(=O)Nc2cccc(/C(C)=N/NC(=O)c3ccc([N+](=O)[O-])cc3)c2)cc1OC,-28.5% [at 2.29 µM] (inactive),
COc1cccc(-c2nccc(NCc3ccccc3OC)n2)c1,,2.51 µM (active)
O=C(O)C1CCCCC1C(=O)Nc1ccccc1Cl (centres undefined),2.92% (inactive),
NC(=S)SCCC(=O)O,-7.17% [at 11.4 µM] (inactive),
CCCS(=O)(=O)N1CCCC(C(=O)NCCCN2CCN(c3ccccc3F)CC2)C1 (centres undefined),-20.6% (inactive),
Cc1ccccc1-c1nc(NCc2cccnc2)c2ccccc2n1,,0.501 µM (active)
Cc1ccc(C(=O)NN2CCOCC2)cc1,1.64% (inactive),
COC(=O)CSC(C(=O)Nc1ccc(C)c(C)c1)c1ccccc1 (centres undefined),,3.98 µM (active)
COc1cccc(-c2nccc(NCc3ccc(OC)cc3OC)n2)c1,,3.16 µM (active)
O=C(c1cnccn1)N1CCC2(CC1)CN(c1ccncc1)C2,-3.55% (inactive),
CCOc1ccccc1NC(=O)CCC(=O)O,-0.16% (inactive),
COc1ccc(CSc2nnnn2C)cc1[N+](=O)[O-],-12.3% (inactive),
O=C(Nc1nnc(C2CC2)s1)c1ccc(S(=O)(=O)c2ccccc2)cc1,25.6% (inactive),

Compound,"activity, negative = inhibition",AC50
CCCOc1ccc(C(=O)NC(=S)Nc2nc3ccc(C)cc3s2)cc1,13.6% [at 2.29 µM] (inactive),
N#Cc1cccc(-c2ccc3ncnc(N4CCNCC4)c3c2)c1,,20 µM (active)
CCCn1nc2cc(C(=O)NCCc3ccc(C)cc3)ccc2c1OCC,,6.31 µM (active)
CSc1ccc(CNc2ccc(C)c(C)c2)cc1,,12.6 µM (active)
COC(=O)[C@@H]1C[C@H]1[C@@H](NC(=O)c1ccccc1)c1ccccc1,,inactive
COCc1nnc(NC(=O)CCN2C(=O)c3ccccc3C2=O)s1,-15.1% (inactive),
CS(=O)(=O)Nc1cccc(-c2ccc3ncnc(N4CCNCC4)c3c2)c1,,15.8 µM (active)
CCOC(=O)c1ccc(NC(=O)C2CCCO2)cc1 (centres undefined),-7.73% [at 11.4 µM] (inactive),
COC(=O)CSc1ncc(OC)c(OC)n1,-5.02% (inactive),
COc1ccc2c(c1)C(c1ccc([N+](=O)[O-])cc1)=NNC(c1ccco1)=N2,,14.1 µM (active)
CC(C)NC(=O)CC(=O)N/N=C/c1ccc(Br)cc1,-3.05% (inactive),
COCCN1C(=O)c2ccccc2C(C(=O)Nc2ccc3c(c2)OCCO3)C1c1ccc(F)cc1 (centres undefined),-22.8% [at 2.29 µM] (inactive),
C[C@@H](CN1CCC(Cc2ccccc2)CC1)[C@@H](O)c1ccc(O)cc1,27.3% (inactive),
CCOc1cc2[nH]c(=O)n(CCCC(=O)NCc3ccc(OC)cc3)c(=O)c2cc1OCC,,2.51 µM (active)
CCOc1ncnc2c1oc1nc(CC(C)C)c3c(c12)CC(C)(C)OC3,0.556% (inactive),
C[C@H](Nc1ncnc2sc3c(c12)CCC3)C(=O)O,-10.2% (inactive),
CC(=O)NCCNc1nc(-c2ccccc2C)nc2ccccc12,,5.01 µM (active)
COc1ccc(C(=O)N2CCC[C@@]3(CCN(C(=O)Nc4ccccc4)C3)C2)cc1,,15.8 µM (active)
O=C(/C=C/c1cccc([N+](=O)[O-])c1)NCCN1CCOCC1,-20.8% (inactive),
O=C(O)[C@H]1CCCC[C@@H]1C(=O)Nc1nc2ccccc2[nH]1,-6.18% [at 11.4 µM] (inactive),
Cc1nc2cnc(Nc3ccccc3)nc2n(Cc2cccs2)c1=O,,7.94 µM (active)
Cc1ccc(/C=C2\SC(=S)N(CCCC(=O)Nc3ccccn3)C2=O)cc1,-14.5% [at 2.29 µM] (inactive),
O=c1oc2cc(N=Cc3ccc4c(c3)OCO4)ccc2c2ccccc12,,3.98 µM (active)
CCOC(=O)c1c(NC(=O)CCc2ccc(CC)o2)sc(C)c1C,,12.6 µM (active)
O=C(c1cc(-c2ccc(Cl)cc2Cl)on1)N1CCN(C(=O)c2ccco2)CC1,13.8% (inactive),

Compound,"activity, negative = inhibition",AC50
O=C(NCCO[N+](=O)[O-])c1cccnc1,-5.81% (inactive),
C=CCN(CC=C)C(=S)NC(=O)c1ccc(OC)c(Br)c1,,0.891 µM (active)
N#C[C@@H](N=Nc1ccccc1C(=O)O)C(N)=O,-6.32% [at 11.4 µM] (inactive),
Cc1cccn2c(=O)c(C=NCc3ccco3)c(Nc3ccc(SC(F)F)cc3)nc12,-42.2% (inactive),
COc1cc(/C=C2/C(=N)N3C=CSC3=NC2=O)ccc1OCCCOc1ccccc1C,,15.8 µM (active)
CC1CCCN(C/C=C/c2ccccc2[N+](=O)[O-])C1 (centres undefined),0.0233% (inactive),
Cn1cc(/C=C2/SC(=O)N(CC(=O)Nc3ccc4c(c3)OCO4)C2=O)c2ccccc21,,0.2 µM (active)
CN(Cc1ccco1)c1ncnc2ccc(-c3ccccc3Cl)cc12,,15.8 µM (active)
CCOc1cc(/C=N/NC(=O)COc2cccc(C)c2)ccc1OC(=O)c1cccs1,,14.1 µM (active)
Cc1ccccc1N1CCN(C(=O)c2ccccc2NC(=O)/C=C\C(=O)O)CC1,-14.2% (inactive),
COc1ccc(-c2cc(CNC(C)=O)on2)cc1,17.4% (inactive),
CCC(=O)Nc1ccc(C(=O)CSc2nnc(-c3ccc(O)cc3)n2CC2CCCO2)cc1OC (centres undefined),,14.1 µM (active)
Cc1cccc(-n2c(Cn3nc(C)c([N+](=O)[O-])c3C)n[nH]c2=S)c1,-17% [at 2.29 µM] (inactive),
CN1CCCC2(CCN(S(=O)(=O)c3ccccc3)CC2)C1,-18% (inactive),
CCCC(=O)n1nc(-c2cccnc2)nc1N,0.62% [at 2.29 µM] (inactive),
Cc1ccc(S(=O)(=O)n2c3ccccc3c3nnc(C(=O)c4ccccc4)nc32)cc1,,3.98 µM (active)
CCNCCCNCCCNCCCNCC,-3.22% (inactive),
COC(=O)C1=C(NC(=O)c2ccc(C)c(C)c2)CCS1,,28.2 µM (active)
COc1cc(CNC2CCCC2)cc(Cl)c1OCc1ccccc1Cl,,5.62 µM (active)
COc1ccc(N(CC(=O)Nc2cccc(C)c2)S(=O)(=O)c2c(C)n[nH]c2C)cc1,,3.16 µM (active)
O=C1Nc2ccccc2/C1=N/c1sc2c(c1C(=O)NCCc1ccccc1)CCCC2,,7.08 µM (active)
CN1CCN(c2ncnc3ccc(-c4cccnc4)cc23)CC1,,15.8 µM (active)
O=C(Nc1ccc(F)cc1)c1cc(S(=O)(=O)N2CCCCC2)cs1,,14.1 µM (active)
CS(=O)(=O)N1CCC[C@@]2(CCN(C(=O)Nc3ccccc3)C2)C1,-21.2% (inactive),
CC(C(=O)Nc1cccnc1)N1C(=O)C2C3C=CC(C3)C2C1=O (centres undefined),,12.6 µM (active)

Compound,"activity, negative = inhibition",AC50
CC1=C(C(N)=O)C(c2cccs2)n2nc(-c3cccc(Cl)c3)nc2N1 (centres undefined),,12.6 µM (active)
O=C(Nc1cccc(C(=O)Nc2ccc(S(=O)(=O)O)c3cc(S(=O)(=O)O)cc(S(=O)(=O)O)c23)c1)Nc1cccc(C(=O)Nc2ccc(S(=O)(=O)O)c3cc(S(=O)(=O)O)cc(S(=O)(=O)O)c23)c1,2.17% (inactive),
CC(C)(C)c1ccc(C(=O)NCCC(=O)NCc2ccco2)cc1,,14.1 µM (active)
COc1cccc(C2=NOC(C(=O)NCCN3CCOCC3)C2)c1 (centres undefined),-24.1% (inactive),
CCc1ccccc1NC(=S)NCc1ccc2c(c1)OCO2,,4.47 µM (active)
O=C(O)/C=C\[C@H](O)c1ccc(Cl)cc1,2.09% (inactive),
COc1ccc(C(=O)N2CCC[C@@]3(CCN(C(=O)Nc4cccc(C#N)c4)C3)C2)cc1,,7.94 µM (active)
CN(C)c1ccc(-c2nc(N(C)Cc3ccco3)c3ccccc3n2)cc1,,10 µM (active)
CC1CN(C(=O)c2cc3c(s2)CCC3)CC(C)O1 (centres undefined),12.9% (inactive),
C#CCN1C(C)=C(C(=O)OC)[C@@H](c2cccc([N+](=O)[O-])c2)C(C(=O)OCC)=C1C,,3.16 µM (active)
CCOc1ccc(-c2c[n+](=O)c3c(n2[O-])CCCC3)c(OCC)c1,1.52% (inactive),
O[C@H](C[C@@H]1CCCCN1)c1ccc2c(c1)oc1ccccc12,-5% [at 11.4 µM] (inactive),
O=C(NC(=S)Nc1ccc(Oc2ccc(Cl)cc2)cc1)c1ccccc1,-13.5% (inactive),
COc1ccc(S(=O)(=O)N2CCN(CC(=O)Nc3cc(OC)cc(OC)c3)CC2)cc1,,3.98 µM (active)
O=C(O)[C@@H]1CS[C@@]2(CCCN(Cc3ccccc3)C2)N1,0.282% [at 11.4 µM] (inactive),
CC(c1ccc(Cl)cc1)n1c(-c2ccc3ccccc3n2)n[nH]c1=S (centres undefined),,7.94 µM (active)
Cn1cccc1C(=O)N1CCC2(CCCN(c3ncccn3)C2)CC1,-4.9% (inactive),
O=P(Cc1cc[n+]([O-])cc1)(c1ccccc1)c1ccccc1,,14.1 µM (active)
COc1ccc2oc(=O)c(NC(=O)C3CCCCC3)cc2c1,-7.77% (inactive),
O=C1O/C(=C\Br)CC[C@@H]1c1cccc2ccccc12,,3.98 µM (active)
N[C@H](C(=O)O)c1nn[nH]n1,-1.46% (inactive),
C=CCSc1nnc(NC(=O)COc2ccc3ccccc3c2)s1,-10.4% (inactive),
O=C(Nc1ccccc1N1CCOCC1)c1ccc([N+](=O)[O-])cc1,-2.07% (inactive),
NS(=O)(=O)c1ccc(NC(=O)Nc2cccc3ccccc23)cc1,-6.44% [at 11.4 µM] (inactive),

# Reference: PubChem BioAssay AID1851 (National Center for Advancing Translational Sciences (NCATS), 2009)
